This passage reports cell viability and kynurenine production results from the supplement of paper PMC13094657.

In assay [1] the test system is MDA-MB-231. Briefly: cell viability relative to vehicle unstimulated control (fraction); higher = more viable cells. To be noted: pre-treatment time: 18 h then 24 h IFNg/TNF.
Assay [2] deals with MDA-MB-231. Briefly: kynurenine production, fold change vs DMSO IFNg/TNF control; higher = more kynurenine produced (less inhibition). The conditions noted are these: pre-treatment time: 18 h then 24 h IFNg/TNF. The procedure, abridged: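 MDA-MB-231 cells were seeded in 96-well plates at 7 × 10^4/well and, 24 h later, pre-treated for 18 h with each natural product in 0.1% DMSO. They were then stimulated for 24 h at 37°C with IFNγ (1 U/ml) and TNF (6.25 ng/ml). Supernatants were treated with trichloroacetic acid and p-dimethylaminobenzaldehyde and read at 492 nm against 0–100 μM standards. Kynurenine production is expressed as fold change over cytokine-stimulated vehicle wells on the same plate and, in the first screening round, averaged across duplicate plates.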

± gives the standard deviation of the averaged measurements.
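Throughout, for cell viability relative to vehicle unstimulated control: viability of the cells left after supernatant collection, read with Deep Blue dye added for 4 h, as absorbance at 570 nm minus 600 nm.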

As to `CC1(C)CC[C@]2(CO)CC[C@]3(C)C(=CC[C@@H]4[C@@]5(C)CC[C@H](O)C(C)(C)[C@@H]5CC[C@]43C)[C@@H]2C1` [Erythrodiol] (compound dose: 10 uM), the cell viability in assay [1] turned out to be 1.08 ± 0.031. The kynurenine production in assay [2] was 0.842 ± 0.14.
As to `CC(C)=CCC/C(C)=C/CO` [Geraniol] (compound dose: 10 uM), the cell viability in assay [1] amounted to 0.998 ± 0.042. Besides, the kynurenine production in assay [2] came out at 0.829 ± 0.2.
For the compound `C[C@@H]1O[C@@H](O[C@@H]2[C@@H](O)[C@H](O[C@H]3CC[C@]4(C)[C@H]5CC=C6[C@@H]7CC(C)(C)CC[C@]7(C(=O)O[C@@H]7O[C@H](CO)[C@@H](O)[C@H](O)[C@H]7O)CC[C@@]6(C)[C@]5(C)CC[C@H]4C3(C)C)O[C@H](C(=O)O)[C@H]2O)[C@H](O)[C@H](O)[C@H]1O` (compound dose: 10 uM), in assay [1], the cell viability is 0.941 ± 0.015. The kynurenine production in assay [2] is 0.932 ± 0.11.
`C=C1CCC[C@]2(C)C=C3OC(=O)C(C)=C3C[C@@H]12` [Atractylenolide I] (compound dose: 10 uM): in assay [1], the cell viability was found to be 0.983 ± 0.028. Besides, in assay [2], the kynurenine production amounted to 0.853 ± 0.2.
The matching figures for `CC(C)=CCC[C@](C)(O)[C@@H]1CC=C(C)CC1` [alpha-Bisabolol] (compound dose: 10 uM): 0.9925 ± 0.0046 and 0.79 ± 0.15.
`CC(C)=CCC[C@](C)(O[C@@H]1O[C@H](CO)[C@@H](O)[C@H](O)[C@H]1O)[C@H]1CC[C@]2(C)[C@@H]1[C@H](O)C[C@@H]1[C@@]3(C)CC[C@H](O)C(C)(C)[C@@H]3CC[C@]12C` [Ginsenoside C-K] (compound dose: 10 uM): in assay [1], the cell viability is 0.969 ± 0.016. The kynurenine production in assay [2] was 0.912 ± 0.14.
On to `C[C@H]1COC2=C1C(=O)C(=O)c1c2ccc2c1CCCC2(C)C` [Cryptotanshinone] (compound dose: 10 uM), for which the cell viability in assay [1] is 0.885 ± 0.048. In addition, in assay [2], the kynurenine production was found to be 0.3818 ± 0.0038.
`CC1(C)CC[C@]2(C(=O)O[C@@H]3O[C@H](CO)[C@@H](O)[C@H](O)[C@H]3O)CC[C@]3(C)C(=CC[C@@H]4[C@@]5(C)CC[C@H](O[C@@H]6O[C@H](C(=O)O)[C@@H](O[C@@H]7O[C@@H](CO)[C@H](O)[C@H]7O)[C@H](O)[C@H]6O)C(C)(C)[C@@H]5CC[C@]43C)[C@@H]2C1` [Araloside A] (compound dose: 10 uM): in assay [1], the cell viability came to 1.05 ± 0.032. The kynurenine production in assay [2] stood at 1.31 ± 0.014.
The matching figures for `C=C1CC[C@H]2C(=C)CC[C@H]3C(=C)C(=O)O[C@@H]3[C@@H]12` [Dehydrocostus Lactone] (compound dose: 10 uM): 0.933 ± 0.08 and 0.398 ± 0.079.
Regarding `COc1ccc2cc3[n+](cc2c1OC)CCc1cc2c(cc1-3)OCO2` [Berberine] (compound dose: 10 uM), the cell viability in assay [1] is 0.8829 ± 0.0012. The kynurenine production in assay [2] turned out to be 0.807 ± 0.11.
The matching figures for `CC(C)=CCC[C@](C)(O[C@@H]1O[C@H](CO)[C@@H](O)[C@H](O)[C@H]1O)[C@H]1CC[C@]2(C)[C@@H]1[C@H](O)C[C@@H]1[C@@]3(C)CC[C@H](O[C@@H]4O[C@H](CO)[C@@H](O)[C@H](O)[C@H]4O)C(C)(C)[C@@H]3CC[C@]12C` [Ginsenoside F2] (compound dose: 10 uM): 0.992 ± 0.033 and 0.818 ± 0.12.
The matching figures for `CC1=CCC2C[C@H]1C2(C)C` [(1R)-α-Pinene] (compound dose: 10 uM): 0.932 ± 0.081 and 0.79 ± 0.12.
The matching figures for `CC(=O)OC(CC(C)C1=C2C[C@H](O)C3[C@@]4(C)CCC(=O)C(C)(C)C4CC[C@]3(C)[C@@]2(C)CC1)C1OC1(C)C` (stereo partly specified) [Alisol B 23-acetate] (compound dose: 10 uM): 1.05 ± 0.034 and 1.27 ± 0.24.
Consider `C=C(C)[C@@H]1CC[C@]2(C(=O)O)CC[C@]3(C)[C@H](CC[C@@H]4[C@@]5(C)CCC(=O)C(C)(C)[C@@H]5CC[C@]43C)[C@@H]12` [Betulonic acid] (compound dose: 10 uM), for which the cell viability in assay [1] came out at 0.836 ± 0.033. Further, in assay [2], the kynurenine production is 0.785 ± 0.074.
On the same counts, the results for `O=c1c(O)c(-c2ccc(O)c(O)c2)oc2cc(O)cc(O)c12` [Quercetin] (compound dose: 10 uM) are 0.974 ± 0.095 and 0.738 ± 0.2.
Turning to `CC(CC(=O)C[C@@H](C)[C@H]1CC(=O)[C@@]2(C)C3=C(C(=O)C[C@]12C)[C@@]1(C)CC[C@H](O)C(C)(C)[C@@H]1C[C@@H]3O)C(=O)O` (stereo partly specified) [Ganoderic acid B] (compound dose: 10 uM), in assay [1], the cell viability worked out at 0.95 ± 0.032. Moreover, the kynurenine production in assay [2] was 0.774 ± 0.18.
Consider `CC(C)=CCC[C@@H](C)CC=O` [(R)-(+)-Citronellal] (compound dose: 10 uM), for which the cell viability in assay [1] worked out at 1.07 ± 0.035. The kynurenine production in assay [2] turned out to be 1.44 ± 0.056.
As to `COC(=O)C1=CC[C@@]23CC[C@@H]([C@@](C)(/C=C/C=C(\C)C(=O)O)OC2=O)[C@@]3(O)CC1` [Pseudolaric Acid C] (compound dose: 10 uM), in assay [1], the cell viability came out at 0.927 ± 0.094. Besides, in assay [2], the kynurenine production is 1.23 ± 0.051.
`CC1(C)CCCC2(C)C1CCC1(C)OCCC12` (stereo unspecified) [Ambroxide] (compound dose: 10 uM): the cell viability in assay [1] came out at 0.964 ± 0.053. The kynurenine production in assay [2] came out at 0.891 ± 0.13.
For `CC(=O)O[C@H]1C(=O)[C@@]2(C)[C@H]([C@H](OC(=O)c3ccccc3)[C@]3(O)C[C@H](OC(=O)[C@H](O)[C@@H](NC(=O)c4ccccc4)c4ccccc4)C(C)=C1C3(C)C)[C@]1(OC(C)=O)CO[C@@H]1C[C@@H]2O` [7-epi-Taxol] (compound dose: 10 uM), the cell viability in assay [1] came to 0.791 ± 0.032. For the same compound, the kynurenine production in assay [2] was determined as 0.3 ± 0.026.
For the compound `C=C1CC[C@@H]2[C@](C)(COC(=O)CCC(=O)O)[C@H](OC(=O)CCC(=O)O)CC[C@@]2(C)[C@@H]1/C=C/C1=CCOC1=O` [Kalii Dehydrographolidi Succinas] (compound dose: 2 uM), in assay [1], the cell viability came to 1.08 ± 0.13. Moreover, the kynurenine production in assay [2] was 1.2675 ± 0.00049.
The matching figures for `Cc1cc(O)cc(O[C@@H]2O[C@H](CO)[C@@H](O)[C@H](O)[C@H]2O)c1` [Orcinol glucoside] (compound dose: 10 uM): 1.05 ± 0.027 and 0.821 ± 0.095.
As to `C/C1=C/CC[C@H](C)C(=O)C[C@@H](C(C)C)C(=O)C1` [Curdione] (compound dose: 10 uM), in assay [1], the cell viability was found to be 0.926 ± 0.015. The kynurenine production in assay [2] came to 1.02 ± 0.059.
The matching figures for `CC1CCC(C(C)C)C(O)C1` [(1R,2S,5R)-(-)-menthol] (compound dose: 10 uM): 0.935 ± 0.035 and 0.806 ± 0.069.
In the case of `CC1(C)CC[C@]2(C(=O)O)[C@H](O)C[C@]3(C)C(=CC[C@@H]4[C@@]5(C)CC[C@H](O)C(C)(C)[C@@H]5CC[C@]43C)[C@H]2C1` [Echinocystic acid] (compound dose: 10 uM), the cell viability in assay [1] is 1.03 ± 0.014. The kynurenine production in assay [2] was 0.787 ± 0.065.
Regarding `C[C@@H]1O[C@@H](OC[C@H]2O[C@@H](Oc3c(-c4ccc(O)cc4)oc4cc(O)cc(O)c4c3=O)[C@H](O)[C@@H](O)[C@@H]2O)[C@H](O)[C@H](O)[C@H]1O` [Kaempferol 3-rutinoside] (compound dose: 10 uM), in assay [1], the cell viability was 1.1 ± 0.14. Further, the kynurenine production in assay [2] was found to be 0.955 ± 0.049.
On the same counts, the results for `C=C(C)[C@@H]1CC[C@@H](C)[C@@H]2CCC(C)=C[C@@H]21` [Amorpha-4,11-diene] (compound dose: 10 uM) are 1.01 ± 0.06 and 0.961 ± 0.19.
The matching figures for `C[C@H]1[C@H](C)CC[C@]2(C(=O)O)CC[C@]3(C)C(=CC[C@@H]4[C@@]5(C)C[C@@H](O)[C@H](O)C(C)(C)[C@@H]5CC[C@]43C)[C@H]12` [Corosolic acid] (compound dose: 10 uM): 1.07 ± 0.16 and 1.19 ± 0.13.
For the compound `C=C(C)[C@@H]1CC[C@]2(C)CC[C@]3(C)[C@H](CC[C@@H]4[C@@]5(C)CCC(=O)C(C)(C)[C@@H]5CC[C@]43C)[C@@H]12` [Lupenone] (compound dose: 10 uM), the cell viability in assay [1] came out at 0.9789 ± 0.0076. Further, the kynurenine production in assay [2] is 0.898 ± 0.16.
On the same counts, the results for `CC(C)=CCC/C(C)=C/CC/C(C)=C/CC/C=C(\C)CC/C=C(\C)CCC=C(C)C` [Squalene] (compound dose: 10 uM) are 0.914 ± 0.13 and 0.887 ± 0.027.
Consider `C=C1CC[C@H]2[C@@H](/C=C(\C)C(=O)[C@@]3(OC(C)=O)C[C@H](C)[C@H](OC(=O)c4cccnc4)[C@@H]3[C@H]1OC(C)=O)C2(C)C` [Euphorbia factor L8] (compound dose: 10 uM), for which the cell viability in assay [1] was found to be 1.1 ± 0.075. Also, the kynurenine production in assay [2] is 0.89 ± 0.083.
The matching figures for `COc1cc2c(cc1O)C(Cc1ccc(O)cc1)NCC2` (stereo unspecified) [Coclaurine] (compound dose: 10 uM): 0.988 ± 0.044 and 1.04 ± 0.062.
On the same counts, the results for `C[C@H]1[C@H](C)CC[C@]2(C(=O)O)CC[C@]3(C)C(=CC[C@@H]4[C@@]5(C)CC[C@H](O)C(C)(C)[C@@H]5CC[C@]43C)[C@H]12` [Ursolic acid] (compound dose: 10 uM) are 0.973 ± 0.015 and 0.891 ± 0.21.
Turning to `C=C1[C@H](OC(=O)C(C)C)[C@@H](O)[C@@H](OC(=O)c2cccnc2)C(C)(C)/C=C/[C@H](C)[C@H](OC(C)=O)[C@@]2(O)C[C@@](C)(OC(C)=O)[C@H](OC(=O)c3ccccc3)[C@@H]2[C@H]1OC(C)=O` [Jatrophane 3] (compound dose: 10 uM), in assay [1], the cell viability was 1.04 ± 0.056. For the same compound, in assay [2], the kynurenine production is 0.82 ± 0.18.
The matching figures for `CC(=O)O[C@@H]1CC[C@@]2(C)[C@@H](CC[C@]3(C)[C@@H]2[C@H](O)C=C2[C@@H]4[C@@H](C)[C@H](C)CC[C@]4(C)CC[C@]23C)[C@@]1(C)C(=O)O` [3-O-Acetyl-11-hydroxy-beta-boswellic acid] (compound dose: 10 uM): 0.8634 ± 0.0022 and 0.988 ± 0.083.
As for `C=C1C(=O)O[C@@H]2/C=C(\C)C[C@@H]3C=C(C[C@H](OC(=O)/C(C)=C\C)[C@@H]12)C(=O)O3` [Scabertopin] (compound dose: 10 uM), in assay [1], the cell viability was determined as 0.873 ± 0.022. In assay [2], the kynurenine production turned out to be 0.182 ± 0.087.
The matching figures for `C[C@@H]1O[C@@H](O[C@H]2[C@H](OC(=O)[C@]34CCC(C)(C)C[C@H]3C3=CC[C@@H]5[C@@]6(C)C[C@H](O)[C@H](O[C@@H]7O[C@H](CO)[C@@H](O)[C@H](O)[C@H]7O)[C@@](C)(CO)[C@@H]6CC[C@@]5(C)[C@]3(C)C[C@H]4O)OC[C@H](O)[C@@H]2O)[C@H](O)[C@H](O)[C@H]1O[C@@H]1OC[C@@H](O)[C@H](O[C@@H]2OC[C@](O)(CO)[C@H]2O)[C@H]1O` [Polygalacin D] (compound dose: 10 uM): 0.821 ± 0.05 and 0.382 ± 0.056.
The matching figures for `C=C1C(=O)O[C@@H]2[C@H]3C(C)=CC[C@@]34O[C@@]4(C)CC[C@@H]12` [Arglabin] (compound dose: 10 uM): 1.01 ± 0.041 and 0.822 ± 0.039.
